Data on five molecules can be found in PubChem BioAssay.

Calls of active or inactive are those of the source. Unless noted, how the calls were made is not given here.

The nature of assay [1]: compounds binding Alexa647 anti-His antibody – biochemical, small-molecule microarray, 635 nm fluorescence, artefact control for SMM control protein annotation, primary screen (AID 1128).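 Further: score merges feature fluorescence with signal-to-noise for each printed compound spot.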 The following applies: higher = more signal.
For assay [2], the system named is Human papillomavirus type 1a E7 protein (residues 1-88). Kind of assay: HPV1a E7 small-molecule binders, primary screen, biochemical, small-molecule microarray, residues 1-88, 635 nm (AID 1129). Particulars: small-molecule microarray binding, fluorescence 635 nm; higher = more signal.
For assay [3], the target named is Focal adhesion kinase 1 (Homo sapiens) (UniProt Q05397). Kind of assay: PTK2 protein binding on printed compound slides – biochemical, small-molecule microarray, 635/667 nm fluorescence, BSA, DTT, primary screen (AID 1130).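 Further: composite of spot emission at 667 nm and signal to noise over triplicate slides.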 The following applies: 635 nm fluorescence, higher = more signal.
Chain of Focal adhesion kinase 1 (Homo sapiens) (Q05397 whole entry, looked up): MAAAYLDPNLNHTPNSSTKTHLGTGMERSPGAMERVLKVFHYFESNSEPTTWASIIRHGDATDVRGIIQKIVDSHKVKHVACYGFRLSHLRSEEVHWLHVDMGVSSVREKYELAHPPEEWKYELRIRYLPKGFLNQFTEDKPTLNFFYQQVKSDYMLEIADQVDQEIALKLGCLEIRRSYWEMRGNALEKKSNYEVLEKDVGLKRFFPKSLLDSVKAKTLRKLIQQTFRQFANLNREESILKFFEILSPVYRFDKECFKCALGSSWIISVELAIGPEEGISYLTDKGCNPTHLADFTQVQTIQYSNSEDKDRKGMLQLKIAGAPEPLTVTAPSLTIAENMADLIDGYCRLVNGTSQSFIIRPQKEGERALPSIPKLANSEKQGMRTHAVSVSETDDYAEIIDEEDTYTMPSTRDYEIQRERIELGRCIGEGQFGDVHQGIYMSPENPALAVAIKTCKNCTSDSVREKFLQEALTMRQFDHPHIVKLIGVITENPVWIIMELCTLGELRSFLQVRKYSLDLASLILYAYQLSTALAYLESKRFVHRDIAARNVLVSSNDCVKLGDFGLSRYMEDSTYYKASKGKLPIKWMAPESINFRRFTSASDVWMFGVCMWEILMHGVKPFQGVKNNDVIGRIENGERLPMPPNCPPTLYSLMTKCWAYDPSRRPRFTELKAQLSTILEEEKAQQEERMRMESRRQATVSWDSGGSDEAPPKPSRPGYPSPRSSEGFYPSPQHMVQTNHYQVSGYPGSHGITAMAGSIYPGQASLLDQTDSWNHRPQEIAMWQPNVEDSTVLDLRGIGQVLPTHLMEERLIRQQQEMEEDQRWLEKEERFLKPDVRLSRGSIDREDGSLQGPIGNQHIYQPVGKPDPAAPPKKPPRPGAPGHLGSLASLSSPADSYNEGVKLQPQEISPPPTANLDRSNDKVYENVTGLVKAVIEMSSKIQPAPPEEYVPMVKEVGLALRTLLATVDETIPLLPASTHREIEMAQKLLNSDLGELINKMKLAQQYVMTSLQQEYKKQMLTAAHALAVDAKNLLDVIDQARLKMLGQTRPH
Assay [4] deals with Fibrinogen (Alexa647-labelled). The assay is described as follows: Alexa647-fibrinogen binding to printed small molecules – biochemical, small-molecule microarray, 635/667 nm fluorescence, artefact control for SMM control-protein annotation, profiling panel (AID 1131).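 Further: z-score merges 667 nm fluorescence with per-spot signal-to-noise over triplicate slides.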 Particulars: fibrinogen-A647 binding fluorescence, higher = more signal.
Assay [5] has as its target Follistatin (Homo sapiens) (UniProt P19883). Kind of assay: FST protein binding to printed compounds – biochemical, small-molecule microarray, 635/667 nm fluorescence, primary screen (AID 1132). Particulars: 635 nm fluorescence, higher = more signal.
The target of assay [6] is Fibroblast growth factor 2 (Homo sapiens) (UniProt P09038). Kind of assay: basic fibroblast growth factor binding to printed compounds – biochemical, small-molecule microarray, 635/667 nm fluorescence, primary screen (AID 1133). The following applies: FGF2, fluorescence 635/667, higher = more signal.
Chain of Fibroblast growth factor 2 (Homo sapiens) (P09038 whole entry, looked up): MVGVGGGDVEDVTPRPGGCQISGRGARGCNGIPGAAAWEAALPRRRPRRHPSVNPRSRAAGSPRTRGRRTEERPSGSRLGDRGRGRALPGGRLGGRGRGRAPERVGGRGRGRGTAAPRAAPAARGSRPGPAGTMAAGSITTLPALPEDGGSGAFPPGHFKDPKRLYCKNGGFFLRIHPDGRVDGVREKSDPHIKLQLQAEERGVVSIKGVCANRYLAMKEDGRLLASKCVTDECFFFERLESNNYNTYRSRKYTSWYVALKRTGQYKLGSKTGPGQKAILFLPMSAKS
A short description of assay [7]: JC-1 mitochondrial potential readout, lung cancer cells – cell-based, A549, JC-1 fluorescence, basal, 24 h, 100 nL, profiling panel (AID 1138).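 Further: A549 lung adenocarcinoma cells under basal conditions with no added stimulus; test concentration not given here.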 Particulars: higher = more signal.
Assay [8] relates to Lefty1. Kind of assay: Lefty1 protein binding to printed compounds – biochemical, small-molecule microarray, 635/667 nm fluorescence, primary screen (AID 1139). The following applies: fluorescence 635/667, higher = more signal.
For assay [9], the system named is wheat germ agglutinin (Triticum aestivum), Alexa647-labelled. Kind of assay: Alexa647-WGA lectin binding to printed small molecules – biochemical, small-molecule microarray, 635/667 nm fluorescence, artefact control for SMM control-protein annotation, profiling panel (AID 1140).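 Further: score merges 667 nm feature emission with signal to noise over triplicate slides.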 Particulars: WGA-A647 binding, 635 nm fluorescence, higher = more signal.
Assay [10] deals with Luciferin 4-monooxygenase (Photinus pyralis) (UniProt P08659). Kind of assay: inhibition of purified Photinus pyralis luciferase – biochemical, luminescence, purified enzyme, 2006 set, primary screen (AID 1141).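 Further: cell-free assay with purified firefly luciferase at 100 ng per well in PBS; test concentration not given here.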 The following applies: purified firefly luciferase, SteadyGlo luminescence, 30 min; higher = more signal, called active from +8 up or from −8 down.
Chain of Luciferin 4-monooxygenase (Photinus pyralis) (P08659 whole entry, looked up): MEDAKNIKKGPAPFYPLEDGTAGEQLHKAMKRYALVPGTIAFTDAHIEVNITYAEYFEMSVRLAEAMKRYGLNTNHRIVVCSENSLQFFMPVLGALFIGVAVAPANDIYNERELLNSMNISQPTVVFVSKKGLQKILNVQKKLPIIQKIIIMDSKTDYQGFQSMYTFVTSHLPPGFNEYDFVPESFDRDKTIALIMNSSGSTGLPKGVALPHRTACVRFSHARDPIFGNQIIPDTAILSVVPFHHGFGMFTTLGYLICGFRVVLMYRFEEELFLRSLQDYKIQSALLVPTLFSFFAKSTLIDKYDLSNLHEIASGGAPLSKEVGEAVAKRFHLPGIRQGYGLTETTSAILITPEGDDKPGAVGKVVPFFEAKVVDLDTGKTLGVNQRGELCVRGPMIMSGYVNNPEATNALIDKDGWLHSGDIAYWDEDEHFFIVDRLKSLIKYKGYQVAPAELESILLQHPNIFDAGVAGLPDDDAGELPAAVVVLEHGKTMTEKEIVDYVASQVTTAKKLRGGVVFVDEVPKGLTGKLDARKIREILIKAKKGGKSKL
Assay [11] has as its system Wnt5a (protein binding on small-molecule microarray). Kind of assay: small molecules binding Wnt5a protein – biophysical, small-molecule microarray, 635/667 nm fluorescence, primary screen (AID 1142).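 Further: fluorescence read at 667 nm with signal to noise per printed feature.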 Particulars: 635 nm fluorescence, higher = more signal.
Assay [12] in a line: ATP-based viability of Huh7 replicon cells – cell-based, CellTiter-Glo luminescence, basal, 48 h, cytotoxicity control for HCV replication inhibitor project, primary screen (AID 1143).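 Further: Huh7 hepatoma cells carrying a hepatitis C replication reporter with no stimulus; test concentration not given here.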 Particulars: higher = more signal, called active from +8 up or from −8 down.
Assay [13] in a line: Pseudomonas biofilm growth suppression – PAO1 strain, BacTiter-Glo luminescence, LB-PBS, primary screen (AID 1144). Particulars: P. aeruginosa PAO1 biofilm, 12 h, higher = more signal.
Assay [14] can be described thus: basal CRE-LacZ reporter activity in PC12 – cell-based, unstimulated, primary screen (AID 1145). The following applies: no forskolin, luminescence, 4.5 h, higher = more signal, called active from +8 up or from −8 down.
A short description of assay [15]: forskolin-driven CRE-LacZ activity in PC12 – cell-based, CRE-LacZ reporter, forskolin-stimulated, primary screen (AID 1146).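 Further: PC12 cells with 6xCRE LacZ reporter stimulated by forskolin 10 µM; beta-galactosidase reporter signal reflecting CREB driven transcription.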 The following applies: luminescence, 4.5 h, higher = more signal, called active from +8 up or from −8 down.
Assay [16] addresses Streptavidin (Streptomyces avidinii) (UniProt P22629). Kind of assay: compounds binding control protein streptavidin – biophysical, small-molecule microarray, 635/667 nm fluorescence, artefact control for SMM compound annotation, primary screen (AID 1147).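 Further: signal reflects streptavidin binding to arrayed compounds as a control protein.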 The following applies: higher = more signal.
A short description of assay [17]: probe aInhba binding on compound microarray – biochemical, small-molecule microarray, 635/667 nm fluorescence, primary screen (AID 1148).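 Further: score merges 667nm spot fluorescence with signal-to-noise for antibody binding to printed compounds.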 The following applies: higher = more signal.
The target in assay [18] is Torsin-1A (Homo sapiens) (UniProt O14656). The assay is described as follows: TOR1A wild-type binding on microarray – cell lysate, small-molecule microarray, lysate, 635/667 nm, primary screen (AID 1149). The following applies: COS7 hTOR1A-WT lysate, 635 nm fluorescence, higher = more signal.
Chain of Torsin-1A (Homo sapiens) (O14656 whole entry, looked up): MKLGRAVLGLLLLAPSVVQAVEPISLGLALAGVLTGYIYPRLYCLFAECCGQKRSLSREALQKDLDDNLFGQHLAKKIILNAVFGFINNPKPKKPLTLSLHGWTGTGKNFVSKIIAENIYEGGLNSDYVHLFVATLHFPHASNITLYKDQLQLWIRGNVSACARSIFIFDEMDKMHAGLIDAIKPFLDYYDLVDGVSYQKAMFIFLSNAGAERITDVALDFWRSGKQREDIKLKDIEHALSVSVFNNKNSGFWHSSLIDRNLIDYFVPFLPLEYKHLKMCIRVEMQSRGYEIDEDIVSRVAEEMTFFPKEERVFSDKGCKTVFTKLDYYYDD
The target is the same in assay [19]. The assay is described as follows: torsin A mutant lysate binding on microarrays – cell lysate, small-molecule microarray, COS7 lysate, 635/667 nm fluorescence, primary screen (AID 1150).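 Further: score pools 667 nm emission and signal to noise measuring lysate protein binding.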 The following applies: COS7 hTOR1A mutant lysate, 635 nm fluorescence, higher = more signal.
Assay [20] deals with Sonic hedgehog protein (Shh). Kind of assay: Sonic hedgehog microarray binding compounds – biochemical, small-molecule microarray, 635/667 nm fluorescence, primary screen (AID 1151).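 Further: Shh protein binding to compounds spotted on small-molecule microarray slides; score combines spot fluorescence intensity with signal-to-noise across triplicate slides.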 The following applies: 635 nm fluorescence, higher = more signal.

Chain of Streptavidin (Streptomyces avidinii) (P22629 whole entry, looked up): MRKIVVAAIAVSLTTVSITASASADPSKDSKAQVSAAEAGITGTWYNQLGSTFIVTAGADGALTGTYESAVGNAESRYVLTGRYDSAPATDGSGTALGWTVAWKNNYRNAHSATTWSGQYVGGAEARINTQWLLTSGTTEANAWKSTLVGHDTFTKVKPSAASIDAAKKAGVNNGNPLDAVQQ
Chain of Follistatin (Homo sapiens) (P19883 whole entry, looked up): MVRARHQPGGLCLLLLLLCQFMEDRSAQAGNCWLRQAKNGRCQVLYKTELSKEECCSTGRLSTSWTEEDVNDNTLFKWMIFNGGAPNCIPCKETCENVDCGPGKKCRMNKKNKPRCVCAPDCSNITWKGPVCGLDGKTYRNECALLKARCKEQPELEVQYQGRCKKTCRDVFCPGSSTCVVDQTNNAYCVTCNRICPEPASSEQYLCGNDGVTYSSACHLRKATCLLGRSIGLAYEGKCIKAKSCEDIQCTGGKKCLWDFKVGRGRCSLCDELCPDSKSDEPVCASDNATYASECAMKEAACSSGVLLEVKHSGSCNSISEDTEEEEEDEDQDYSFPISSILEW

For `NC(=O)NCC#Cc1ccc2c(c1)[C@]1(C(=O)N2)[C@H](C(=O)N2CCCCCCC2)[C@H]2C(=O)O[C@H](c3ccccc3)[C@H](c3ccccc3)N2[C@@H]1c1ccc(O)cc1`, the composite z-score in assay [1] was determined as 0.0328; in [2] it was 1.01; in assay [3], 0.568; in assay [4], 0.879; in assay [5], 1.52; in assay [6], 1.15. The composite z-score in assay [8] is 0.784; in assay [9], 1.15; in assay [11], 0.399; in assay [16], 1.05; in assay [17], 1.51; in assay [18], 0.529. For the same molecule, the composite z-score in [19] came to 0.676; in assay [20] it was 1.22. Also, the z-score in [7] is -1.16; in [10], -0.161 (inactive); in assay [12] it was 0.33 (inactive); in [13] it was -0.209 (inactive); in [14], 0.0695 (inactive); in [15], -0.745 (inactive).

Regarding `CN(C)CCCC[C@@H]1NC(=O)[C@@H]2C[C@H](C(=O)NCc3ccc(F)cc3)[C@H](c3ccc(O)cc3)N2C1=O`, the composite z-score is 0.0971 in assay [1]; 0.0709 in assay [2]; -0.103 in [3]; 0.348 in [4]; 1.45 in [5]; 1.91 in assay [6]. In addition, the composite z-score was 0.748 in assay [8]; -0.0665 in assay [9]; 0.939 in assay [11]; -0.574 in [16]; 0.305 in assay [17]; 0.704 in assay [18]. For the same molecule, the figures for the composite z-score in assay [19] and in assay [20] were 0.249 and 2.28, respectively. Also, the z-score in [7] was 0.0539; in [10], 0.144 (inactive); in assay [12] it was 0.0109 (inactive); in assay [13], -0.886 (inactive); in [14], 0.557 (inactive); in [15] it was -0.636 (inactive).

On to `CC1CC/C=C\[C@H]2OC34C=CCN(c5ccc(Cl)cc5)C(=O)[C@H]3N(CCCO)C(=O)[C@]4(C)C2C(=O)O1` (stereo not given in full), for which the composite z-score in [1] is -0.567; in assay [2], -0.796; in assay [3], -0.444; in assay [4], -1.67; in [5] it was -0.6; in assay [6], -1.2. Further, the composite z-score in assay [8] is -0.157; in assay [9], -1.34; in assay [11] it was -0.785; in assay [16], -1.02; in assay [17] it was -0.253; in assay [18], -2.1. For the same molecule, the composite z-score was -0.989 in assay [19] and 0.424 in assay [20]. Also, the z-score was 0.58 in assay [7]; -0.0112 (inactive) in [10]; -0.0438 (inactive) in assay [12]; 1.63 (inactive) in assay [13]; 0.988 (inactive) in assay [14]; 0.22 (inactive) in assay [15].

Consider `NC(=O)[C@@]1(CCS(=O)(=O)c2ccccc2)COC(c2ccc(OCCCO)cc2)=N1`, for which the composite z-score in assay [1] is 0.329; in assay [2] it was -0.201; in assay [3], -0.0683; in assay [4] it was 0.294; in assay [5], 0.112; in assay [6], -0.0653. The composite z-score is -0.643 in assay [8]; 1.05 in assay [9]; 0.375 in [11]; 0.447 in [16]; -0.0044 in assay [17]; -0.0756 in assay [18]. The composite z-score in assay [19] was 0.324; in assay [20] it was -0.463. Besides, the z-score in assay [7] is -0.492; in assay [10], -0.188 (inactive); in [12], -1.5 (inactive); in [13] it was 1.59 (inactive); in assay [14], 0.148 (inactive); in assay [15] it was -1.35 (inactive).

Take `CCCC[C@H]1OB(O)C[C@H]2C1=C(C)C[C@H]1C(=O)C=CC(=O)[C@H]12`: the composite z-score is 0.306 in assay [1]; 0.615 in assay [2]; -0.244 in assay [3]; 0.483 in [4]; 0.828 in assay [5]; 0.642 in assay [6]. Moreover, the composite z-score was 1.16 in assay [8]; -0.0126 in assay [9]; -0.0289 in assay [11]; 0.146 in [16]; -0.0292 in [17]; 0.935 in [18]. In addition, the composite z-score in assay [19] worked out at 0.527; in assay [20], 1.71. In addition, the z-score was -0.353 in assay [7]; -2.94 (inactive) in assay [10]; -1.52 (inactive) in [12]; 0.244 (inactive) in [13]; 19.6 (active) in assay [14]; 14.8 (active) in assay [15].
